Data: PubChem BioAssay (EPA / NIEHS)
Inconclusive results are not listed. Activity calls are given as the source filed them. How the source made its calls, unless noted: active means hit-call score of the fitted dose curve at least 0.9, where 1 is the maximum; inconclusive means response in the unintended direction; inactive means score below 0.9.

Experiments:
[1] = molecular target: human Peroxisome Proliferator-activated Receptor alpha (PPARa), PPARA (gene 5465) (UniProt Q07869); assay: ATG_PPARa_TRANS: Attagene TRANS-FACTORIAL HepG2 Assay for human Peroxisome Proliferator-activated Receptor alpha (PPARa) (AID 2283001);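 on AC50: potency for gain of reporter signal over DMSO so agonist or activator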
How it was run: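 Measures transcriptional activity of an exogenous chimeric PPARa-Gal4 protein in transiently transfected HepG2 cells after 24 h dosing. Reporter mRNA quantified via RT-PCR and capillary electrophoresis; DMSO served as negative control.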

[2] = molecular target: human Peroxisome Proliferator-activated Receptor delta (PPARd), PPARD (gene 5467) (UniProt Q03181); assay: ATG_PPARd_TRANS: Attagene TRANS-FACTORIAL HepG2 Assay for human Peroxisome Proliferator-activated Receptor delta (PPARd) (AID 2283002)
How it was run: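 HepG2 cells transiently transfected with GAL4-UAS multiplexed reporter units driven by exogenous chimeric NR-GAL4 proteins; 24 h compound exposure. Reporter mRNA measured by RT-PCR, 6-FAM primer extension, HpaI digestion and capillary electrophoresis; gain of signal fitted relative to DMSO.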

[3] = read-out: Intercellular Adhesion Molecule 1 (ICAM1), ICAM1 (gene 3383); assay: BSK_3C_ICAM1: BioMAP Diversity Plus: 3C Assay for Intercellular Adhesion Molecule 1 (ICAM1) Biomarker Activity (AID 2283003; active means hit-call score of the fitted dose curve at least 0.9, where 1 is the maximum; inactive means score below 0.9); conditions: primary human endothelial cells (HUVEC); actives raise or lower the signal
How it was run: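 Primary human umbilical vein endothelial cells in the BioMAP 3C system were exposed to chemicals for 24 h, then ICAM-1 was quantified by ELISA. Activity was fitted bidirectionally against the DMSO negative control baseline.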

[4] = BSK_3C_Proliferation: Cell Proliferation Assessment in the BioMAP Diversity Plus: 3C Assay (AID 2283006; active means hit-call score of the fitted dose curve at least 0.9, where 1 is the maximum; inactive means score below 0.9;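 on AC50: potency may reflect either rise or fall in cell number versus DMSO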); conditions: primary human endothelial cells (HUVEC)
How it was run: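 Human umbilical vein endothelial cells were grown sub-confluent and exposed to chemical for 48 h, then fixed with 10% TCA and stained with 0.1% sulforhodamine B; absorbance at 560 nm gave relative cell number, fitted bidirectionally against DMSO baseline.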

[5] = molecular target: Nuclear receptor subfamily 1 group I member 2 (Homo sapiens) (UniProt O75469); assay: ATG_PXR_TRANS: Attagene TRANS-FACTORIAL HepG2 Assay for human Pregnane X Receptor (PXR) (AID 2283008)
How it was run: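 HepG2 cells transiently transfected with multiple reporter units, here a PXR-GAL4 chimera driving a GAL4-UAS reporter; 24 h compound exposure. Reporter mRNA measured by RT-PCR, FAM labelling and capillary electrophoresis; gain of signal fitted against DMSO baseline.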

[6] = molecular target: human RAR-related Orphan Receptor beta (RORb), RORB (gene 6096) (UniProt Q92753); assay: ATG_RORb_TRANS: Attagene TRANS-FACTORIAL HepG2 Assay for human RAR-related Orphan Receptor beta (RORb) (AID 2283010)
How it was run: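 HepG2 cells were transiently transfected with multiplexed GAL4-UAS reporter units expressing chimeric nuclear receptor–GAL4 proteins, then dosed for 24 h. Reporter mRNA was quantified by RT-PCR with fluorescent labelling and capillary electrophoresis; gain of signal was fitted relative to DMSO.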

[7] = molecular target: human RAR-related Orphan Receptor gamma (RORg), RORC (gene 6097) (UniProt P51449); assay: ATG_RORg_TRANS: Attagene TRANS-FACTORIAL HepG2 Assay for human RAR-related Orphan Receptor gamma (RORg) (AID 2283011)
How it was run: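 Readout: reporter transcript induction (RT-PCR, fluorescent primer extension, capillary electrophoresis) after 24 h compound exposure of transiently transfected HepG2 cells carrying a RORg-Gal4 chimera and GAL4-UAS reporters; DMSO served as baseline, with increasing signal fitted.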

[8] = molecular target: human Retinoid X Receptor beta (RXRb), RXRB (gene 6257) (UniProt P28702); assay: ATG_RXRb_TRANS: Attagene TRANS-FACTORIAL HepG2 Assay for human Retinoid X Receptor beta (RXRb) (AID 2283013)
How it was run: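 HepG2 cells transiently transfected with multiplexed reporter units driven by GAL4-UAS and exogenous chimeric NR-Gal4 proteins; treated 24 h. Reporter mRNA measured by RT-PCR, 6-FAM labelling and capillary electrophoresis; gain-of-signal fitted versus DMSO baseline.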

[9] = molecular target: human Thyroid Receptor alpha (THRa1), THRA (gene 7067) (UniProt P10827); assay: ATG_THRa1_TRANS: Attagene TRANS-FACTORIAL HepG2 Assay for human Thyroid Receptor alpha (THRa1) (AID 2283014)
How it was run: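 HepG2 cells transiently transfected with multiplexed GAL4-UAS reporter units for exogenous chimeric THRa1-Gal4; reporter mRNA measured 24 h after dosing by RT-PCR, 6-FAM labelling, HpaI digestion and capillary electrophoresis. Gain-of-signal fitted versus DMSO baseline.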

[10] = read-out: Interleukin-1 alpha (IL1a), IL1A (gene 3552); assay: BSK_BE3C_IL1a: BioMAP Diversity Plus: BE3C Assay for Interleukin-1 alpha (IL1a) Biomarker Activity (AID 2283016; active means hit-call score of the fitted dose curve at least 0.9, where 1 is the maximum; inactive means score below 0.9); conditions: primary human bronchial epithelial cells; actives raise or lower the signal
How it was run: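 Human primary bronchial epithelial cells (BE3C system) were dosed with compound and IL-1a measured by ELISA 24 h later. Activity was fitted bidirectionally against DMSO baseline; cytotoxicity was tracked in parallel cultures by SRB total-protein staining.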

[11] = read-out: Monocyte Chemoattractant Protein-1 (MCP1), CCL2 (gene 6347); assay: BSK_3C_MCP1: BioMAP Diversity Plus: 3C Assay for Monocyte Chemoattractant Protein-1 (MCP1) Biomarker Activity (AID 2283017; active means hit-call score of the fitted dose curve at least 0.9, where 1 is the maximum; inactive means score below 0.9); conditions: primary human endothelial cells (HUVEC); actives raise or lower the signal
How it was run: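 Primary human umbilical vein endothelial cells (3C system) were exposed to test chemical for 24 h, after which MCP-1 was quantified by ELISA. Activity was fitted bidirectionally against DMSO as negative control and baseline.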

[12] = read-out: Monocyte Chemoattractant Protein-1 (MCP1), CCL2 (gene 6347); assay: BSK_4H_MCP1: BioMAP Diversity Plus: 4H Assay for Monocyte Chemoattractant Protein-1 (MCP1) Biomarker Activity (AID 2283018; active means hit-call score of the fitted dose curve at least 0.9, where 1 is the maximum; inactive means score below 0.9); conditions: primary human endothelial cells (HUVEC); actives raise or lower the signal
How it was run: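 Human umbilical vein endothelial cells (4H system) dosed with chemical; MCP-1 measured by ELISA 24 h after dosing. Bidirectional curve fitting against DMSO negative control as baseline; parallel SRB total-protein staining tracks overt cytotoxicity.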

[13] = read-out: Human Leukocyte Antigen - DR isotype (HLADR), HLA-DRA (gene 3122); assay: BSK_3C_HLADR: BioMAP Diversity Plus: 3C Assay for Human Leukocyte Antigen - DR isotype (HLADR) Biomarker Activity (AID 2283019; active means hit-call score of the fitted dose curve at least 0.9, where 1 is the maximum; inactive means score below 0.9); conditions: primary human endothelial cells (HUVEC); actives raise or lower the signal
How it was run: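 Primary human umbilical vein endothelial cells (3C system) were dosed with compound and cell-surface HLA-DR was quantified by ELISA at 24 h. Activity was fitted bidirectionally against DMSO as negative control and baseline.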

[14] = read-out: Interleukin-8 (IL8), CXCL8 (gene 3576); assay: BSK_3C_IL8: BioMAP Diversity Plus: 3C Assay for Interleukin-8 (IL8) Biomarker Activity (AID 2283020; active means hit-call score of the fitted dose curve at least 0.9, where 1 is the maximum; inactive means score below 0.9); conditions: primary human endothelial cells (HUVEC); actives raise or lower the signal
How it was run: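 Primary human umbilical vein endothelial cells (3C system) were exposed to test chemical for 24 h, then IL-8 was quantified by ELISA. Responses were fitted bidirectionally against DMSO vehicle as baseline.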

[15] = read-out: Monokine induced gamma interferon (MIG), CXCL9 (gene 4283); assay: BSK_3C_MIG: BioMAP Diversity Plus: 3C Assay for Monokine induced gamma interferon (MIG) Biomarker Activity (AID 2283021; active means hit-call score of the fitted dose curve at least 0.9, where 1 is the maximum; inactive means score below 0.9); conditions: primary human endothelial cells (HUVEC); actives raise or lower the signal
How it was run: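 Primary human umbilical vein endothelial cells in the 3C system were exposed to chemical for 24 h, after which MIG was quantified by ELISA. Activity was fitted bidirectionally against DMSO as negative control and baseline.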

[16] = molecular target: Peroxisome proliferator-activated receptor gamma (Homo sapiens) (UniProt P37231); assay: ATG_PPARg_TRANS: Attagene TRANS-FACTORIAL HepG2 Assay for human Peroxisome Proliferator-activated Receptor-gamma (PPARg) (AID 2283007)
How it was run: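 HepG2 cells transiently transfected with multiplexed GAL4-UAS reporter units and exogenous chimeric NR-Gal4 proteins; reporter mRNA quantified after 24 h compound exposure by RT-PCR, fluorescent labelling, HpaI digestion and capillary electrophoresis; gain-of-signal fitted versus DMSO baseline.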

[17] = molecular target: human Retinoic Acid Receptor beta (RARb), RARB (gene 5915) (UniProt P10826); assay: ATG_RARb_TRANS: Attagene TRANS-FACTORIAL HepG2 Assay for human Retinoic Acid Receptor beta (AID 2283004)
How it was run: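 HepG2 cells transiently transfected with multiplexed GAL4-UAS reporter units expressing chimeric NR–Gal4 fusions; 24 h compound exposure. Reporter mRNA quantified by RT-PCR, 6-FAM labelling, HpaI digestion and capillary electrophoresis; gain-of-signal fitted against DMSO baseline.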

[18] = molecular target: Retinoic acid receptor RXR-alpha (Homo sapiens) (UniProt P19793); assay: ATG_RXRa_TRANS: Attagene TRANS-FACTORIAL HepG2 Assay for human Retinoid X Receptor alpha (RXRa) (AID 2283012)
How it was run: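 HepG2 cells transiently transfected with multiplexed GAL4-UAS reporter units and chimeric NR-GAL4 fusions, dosed 24 h. Reporter mRNA measured by RT-PCR, FAM labelling, HpaI digestion and capillary electrophoresis; gain-of-signal fitted relative to DMSO baseline.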

[19] = molecular target: Retinoic acid receptor alpha (Homo sapiens) (UniProt P10276); assay: ATG_RARa_TRANS: Attagene TRANS-FACTORIAL HepG2 Assay for human Retinoic Acid Receptor alpha (RARa) (AID 2283005)
How it was run: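 HepG2 transiently transfected with multiplex GAL4-UAS reporter units including a human RARa–GAL4 chimera; 24 h compound exposure. Reporter mRNA quantified by RT-PCR, 6-FAM labeling and capillary electrophoresis; gain of signal versus DMSO.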

Measured: AC50

Sequence of human RAR-related Orphan Receptor gamma (RORg), RORC (gene 6097) (P51449 whole entry, looked up, the tested form may be a part): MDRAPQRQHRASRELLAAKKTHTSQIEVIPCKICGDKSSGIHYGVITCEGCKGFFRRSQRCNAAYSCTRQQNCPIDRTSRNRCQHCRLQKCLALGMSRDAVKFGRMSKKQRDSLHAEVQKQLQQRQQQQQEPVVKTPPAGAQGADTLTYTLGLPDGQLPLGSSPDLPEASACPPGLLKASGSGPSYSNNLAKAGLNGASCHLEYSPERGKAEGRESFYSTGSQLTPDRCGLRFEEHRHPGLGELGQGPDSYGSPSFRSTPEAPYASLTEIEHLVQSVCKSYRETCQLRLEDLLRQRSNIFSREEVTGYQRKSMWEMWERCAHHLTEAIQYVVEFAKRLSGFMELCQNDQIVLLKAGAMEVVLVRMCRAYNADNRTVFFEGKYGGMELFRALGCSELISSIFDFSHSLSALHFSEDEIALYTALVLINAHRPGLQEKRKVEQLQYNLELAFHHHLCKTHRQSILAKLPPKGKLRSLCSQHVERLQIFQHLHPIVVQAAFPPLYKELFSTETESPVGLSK
Sequence of human RAR-related Orphan Receptor beta (RORb), RORB (gene 6096) (Q92753 whole entry, looked up, the tested form may be a part): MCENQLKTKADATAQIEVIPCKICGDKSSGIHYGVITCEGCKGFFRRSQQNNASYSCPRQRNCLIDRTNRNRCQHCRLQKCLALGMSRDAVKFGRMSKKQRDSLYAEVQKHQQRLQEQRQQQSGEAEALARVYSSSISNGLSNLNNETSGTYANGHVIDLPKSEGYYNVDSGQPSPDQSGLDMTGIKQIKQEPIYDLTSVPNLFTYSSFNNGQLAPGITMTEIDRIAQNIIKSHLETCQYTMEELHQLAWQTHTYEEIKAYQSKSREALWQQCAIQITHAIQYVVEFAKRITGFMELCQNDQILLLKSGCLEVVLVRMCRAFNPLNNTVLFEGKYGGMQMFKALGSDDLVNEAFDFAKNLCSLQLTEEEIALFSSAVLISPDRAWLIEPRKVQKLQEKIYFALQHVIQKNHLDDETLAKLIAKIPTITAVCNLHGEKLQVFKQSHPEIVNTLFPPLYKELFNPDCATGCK
Sequence of Nuclear receptor subfamily 1 group I member 2 (Homo sapiens) (O75469 whole entry, looked up, the tested form may be a part): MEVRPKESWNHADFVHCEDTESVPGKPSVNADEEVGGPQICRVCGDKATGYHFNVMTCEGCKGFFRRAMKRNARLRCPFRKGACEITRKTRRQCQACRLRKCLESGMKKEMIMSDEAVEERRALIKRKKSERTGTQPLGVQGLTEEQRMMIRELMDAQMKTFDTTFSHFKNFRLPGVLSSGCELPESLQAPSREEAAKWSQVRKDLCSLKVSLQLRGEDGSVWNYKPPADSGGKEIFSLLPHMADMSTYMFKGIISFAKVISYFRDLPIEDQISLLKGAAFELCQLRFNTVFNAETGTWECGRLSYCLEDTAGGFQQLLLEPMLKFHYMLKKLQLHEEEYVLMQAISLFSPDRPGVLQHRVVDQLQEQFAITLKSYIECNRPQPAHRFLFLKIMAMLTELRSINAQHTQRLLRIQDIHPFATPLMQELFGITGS
Sequence of human Peroxisome Proliferator-activated Receptor delta (PPARd), PPARD (gene 5467) (Q03181 whole entry, looked up, the tested form may be a part): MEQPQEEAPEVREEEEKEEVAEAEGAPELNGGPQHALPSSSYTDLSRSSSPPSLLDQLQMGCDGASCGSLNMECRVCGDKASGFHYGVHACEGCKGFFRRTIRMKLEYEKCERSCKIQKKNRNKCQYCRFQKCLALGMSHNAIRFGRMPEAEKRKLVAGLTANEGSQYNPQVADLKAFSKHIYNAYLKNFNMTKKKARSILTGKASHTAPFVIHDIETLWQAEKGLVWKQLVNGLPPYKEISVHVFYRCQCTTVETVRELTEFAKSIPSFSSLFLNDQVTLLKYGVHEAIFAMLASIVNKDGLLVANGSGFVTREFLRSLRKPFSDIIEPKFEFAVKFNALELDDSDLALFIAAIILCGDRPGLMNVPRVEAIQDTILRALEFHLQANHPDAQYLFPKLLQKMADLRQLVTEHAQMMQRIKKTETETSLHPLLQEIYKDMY
Sequence of human Retinoid X Receptor beta (RXRb), RXRB (gene 6257) (P28702 whole entry, looked up, the tested form may be a part): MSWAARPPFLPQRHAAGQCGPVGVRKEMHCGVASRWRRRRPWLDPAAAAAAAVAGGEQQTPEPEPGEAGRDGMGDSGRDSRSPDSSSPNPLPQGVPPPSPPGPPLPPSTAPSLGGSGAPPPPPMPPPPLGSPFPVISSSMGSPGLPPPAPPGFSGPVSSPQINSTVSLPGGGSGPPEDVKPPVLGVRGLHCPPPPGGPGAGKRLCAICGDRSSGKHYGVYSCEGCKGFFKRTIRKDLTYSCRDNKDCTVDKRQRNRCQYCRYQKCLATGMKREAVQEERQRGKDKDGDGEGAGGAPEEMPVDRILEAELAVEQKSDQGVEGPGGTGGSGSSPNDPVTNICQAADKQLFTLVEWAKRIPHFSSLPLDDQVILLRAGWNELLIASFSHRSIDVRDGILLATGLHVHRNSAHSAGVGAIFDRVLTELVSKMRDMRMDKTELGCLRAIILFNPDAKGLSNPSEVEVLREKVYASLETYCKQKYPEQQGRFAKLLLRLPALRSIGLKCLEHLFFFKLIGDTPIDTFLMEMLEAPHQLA
Sequence of human Peroxisome Proliferator-activated Receptor alpha (PPARa), PPARA (gene 5465) (Q07869 whole entry, looked up, the tested form may be a part): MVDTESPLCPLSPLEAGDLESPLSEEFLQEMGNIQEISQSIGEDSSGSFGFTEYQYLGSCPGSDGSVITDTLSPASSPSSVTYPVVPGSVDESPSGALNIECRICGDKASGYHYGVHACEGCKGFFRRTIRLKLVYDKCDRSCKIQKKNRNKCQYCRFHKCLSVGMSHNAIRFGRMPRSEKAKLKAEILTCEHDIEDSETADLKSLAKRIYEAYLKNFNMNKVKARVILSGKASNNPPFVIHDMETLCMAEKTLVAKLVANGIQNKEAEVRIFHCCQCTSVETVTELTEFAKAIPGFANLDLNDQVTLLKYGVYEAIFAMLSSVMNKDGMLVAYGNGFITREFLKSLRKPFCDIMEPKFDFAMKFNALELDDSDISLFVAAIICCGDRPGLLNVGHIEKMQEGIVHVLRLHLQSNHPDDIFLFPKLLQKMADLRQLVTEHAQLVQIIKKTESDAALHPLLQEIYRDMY
Sequence of human Retinoic Acid Receptor beta (RARb), RARB (gene 5915) (P10826 whole entry, looked up, the tested form may be a part): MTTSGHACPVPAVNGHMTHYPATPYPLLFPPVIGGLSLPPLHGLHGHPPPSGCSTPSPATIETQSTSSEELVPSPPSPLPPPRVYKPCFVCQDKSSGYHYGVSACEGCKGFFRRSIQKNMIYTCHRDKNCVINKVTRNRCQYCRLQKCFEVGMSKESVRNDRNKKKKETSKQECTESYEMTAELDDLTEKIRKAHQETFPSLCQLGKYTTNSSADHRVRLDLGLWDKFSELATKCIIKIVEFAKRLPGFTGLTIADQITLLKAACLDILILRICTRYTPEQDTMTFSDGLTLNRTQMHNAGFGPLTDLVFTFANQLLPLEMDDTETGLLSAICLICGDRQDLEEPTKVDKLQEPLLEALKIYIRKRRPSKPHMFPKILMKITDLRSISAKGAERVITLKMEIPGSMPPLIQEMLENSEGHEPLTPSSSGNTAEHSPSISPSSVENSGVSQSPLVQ
Sequence of human Thyroid Receptor alpha (THRa1), THRA (gene 7067) (P10827 whole entry, looked up, the tested form may be a part): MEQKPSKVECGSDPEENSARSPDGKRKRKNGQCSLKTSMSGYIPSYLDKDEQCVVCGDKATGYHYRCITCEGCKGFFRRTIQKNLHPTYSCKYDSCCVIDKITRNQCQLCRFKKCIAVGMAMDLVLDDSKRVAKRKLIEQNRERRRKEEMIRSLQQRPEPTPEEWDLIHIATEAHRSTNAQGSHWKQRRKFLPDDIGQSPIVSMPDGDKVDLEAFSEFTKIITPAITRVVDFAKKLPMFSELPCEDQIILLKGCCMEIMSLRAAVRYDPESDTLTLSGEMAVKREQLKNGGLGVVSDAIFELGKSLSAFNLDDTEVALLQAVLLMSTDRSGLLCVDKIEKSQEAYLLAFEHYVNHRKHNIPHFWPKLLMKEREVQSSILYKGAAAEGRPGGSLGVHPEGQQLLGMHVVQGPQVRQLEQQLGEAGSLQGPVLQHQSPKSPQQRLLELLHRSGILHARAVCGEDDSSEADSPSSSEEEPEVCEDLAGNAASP
Sequence of Peroxisome proliferator-activated receptor gamma (Homo sapiens) (P37231 whole entry, looked up, the tested form may be a part): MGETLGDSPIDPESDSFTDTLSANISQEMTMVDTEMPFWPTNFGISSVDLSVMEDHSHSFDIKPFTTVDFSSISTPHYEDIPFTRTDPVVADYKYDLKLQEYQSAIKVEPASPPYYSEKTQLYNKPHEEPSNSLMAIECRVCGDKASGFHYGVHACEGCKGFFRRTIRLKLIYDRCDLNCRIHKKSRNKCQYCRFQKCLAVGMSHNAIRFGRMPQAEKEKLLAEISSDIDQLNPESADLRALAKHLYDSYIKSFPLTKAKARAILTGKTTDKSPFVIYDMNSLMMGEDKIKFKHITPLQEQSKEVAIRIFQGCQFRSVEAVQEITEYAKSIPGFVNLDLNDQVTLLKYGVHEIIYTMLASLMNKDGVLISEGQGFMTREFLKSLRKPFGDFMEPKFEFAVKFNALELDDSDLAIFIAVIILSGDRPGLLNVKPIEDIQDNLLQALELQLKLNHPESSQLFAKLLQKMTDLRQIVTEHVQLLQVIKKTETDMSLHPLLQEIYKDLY
Sequence of Retinoic acid receptor alpha (Homo sapiens) (P10276 whole entry, looked up, the tested form may be a part): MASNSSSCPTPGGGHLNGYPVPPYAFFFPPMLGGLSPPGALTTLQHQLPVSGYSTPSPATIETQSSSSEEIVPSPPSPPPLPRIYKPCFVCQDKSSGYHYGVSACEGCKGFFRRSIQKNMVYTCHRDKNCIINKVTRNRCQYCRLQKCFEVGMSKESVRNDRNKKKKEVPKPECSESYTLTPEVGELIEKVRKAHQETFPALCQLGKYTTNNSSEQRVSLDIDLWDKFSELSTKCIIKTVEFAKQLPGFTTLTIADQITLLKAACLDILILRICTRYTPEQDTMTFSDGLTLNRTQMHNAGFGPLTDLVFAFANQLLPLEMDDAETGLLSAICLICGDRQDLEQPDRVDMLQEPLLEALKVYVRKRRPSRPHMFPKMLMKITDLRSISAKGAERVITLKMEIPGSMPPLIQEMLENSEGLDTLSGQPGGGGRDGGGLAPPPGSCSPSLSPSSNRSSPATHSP

c1ccc2c(c1)c1cccc3ccc4cccc2c4c31
active: [8] 10.2 µM | [13] 0.206 µM
inactive: [1] | [2] | [3] | [4] | [5] | [6] | [7] | [9] | [10] | [11] | [12] | [14] | [15]

O=C1CCCCCCCCCCCCCCO1
active: [1] 100 µM | [2] 179 µM | [3] 28.6 µM | [4] 20 µM | [16] 60.1 µM | [5] 48.3 µM | [8] 100 µM | [10] 20 µM | [11] 26.5 µM | [12] 25.4 µM | [13] 20 µM | [14] 33.6 µM
inactive: [6] | [7] | [15]

O=S(=O)(O)c1cccc2c(S(=O)(=O)O)cccc12
inactive: [1] | [2] | [17] | [18] | [8]

O=C(O)CN(CCN(CC(=O)O)CC(=O)O)CCN(CC(=O)O)CC(=O)O
inactive: [1] | [2] | [17] | [19] | [16] | [6] | [7]

O=c1cc(-c2ccccc2)oc2cc(O)cc(O)c12
inactive: [1] | [2] | [19] | [5] | [9]
